Data: article PMC7862700, “An all-to-all approach to the identification of sequence-specific readers for epigenetic DNA modifications on cytosine”

What was measured:
Test in all cases: DAPPL (digital affinity profiling via proximity ligation, sequencing); 10 mM Tris-HCl pH 7.5, 50 mM NaCl, 1 mM DTT, 4% glycerol, room temperature, 30 min; GST-TFs on glutathione beads, 16-mer random dsDNA library, 0.1% formaldehyde crosslink after washing; high values mean tight binding
Details in all cases: protein: recombinant; tags: N-terminal GST; dsDNA, one strand shown
FLI1 = biological target: T1, FLI1 (Homo sapiens, UniProt Q01543 1-452)
T1 sequence: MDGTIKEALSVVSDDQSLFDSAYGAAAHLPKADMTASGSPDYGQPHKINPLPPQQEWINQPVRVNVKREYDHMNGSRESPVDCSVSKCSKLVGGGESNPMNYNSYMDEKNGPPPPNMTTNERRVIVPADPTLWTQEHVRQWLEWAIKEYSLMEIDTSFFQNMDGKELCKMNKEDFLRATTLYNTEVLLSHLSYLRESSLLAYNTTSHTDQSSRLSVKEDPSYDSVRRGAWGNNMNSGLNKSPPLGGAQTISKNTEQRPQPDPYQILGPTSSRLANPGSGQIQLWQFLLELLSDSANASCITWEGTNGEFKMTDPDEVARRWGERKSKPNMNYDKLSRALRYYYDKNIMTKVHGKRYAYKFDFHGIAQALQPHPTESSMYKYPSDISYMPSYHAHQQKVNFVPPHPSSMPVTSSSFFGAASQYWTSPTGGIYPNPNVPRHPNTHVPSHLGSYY
Outline: (§1)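 Binding signal is given per hexamer as its read frequency for a factor divided by its frequency in the tag-only sample. GST-fused human transcription factors were expressed in yeast, captured on glutathione beads, barcoded with DNA and pooled with that sample, then incubated with 200 nmole of a 16-mer random double-stranded DNA library in Tris/NaCl/DTT/glycerol buffer for 30 min at room temperature. The pools were then washed, crosslinked, proximity-ligated, amplified by PCR and sequenced on an Illumina NextSeq500.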

ELK1 = biological target: T2, ELK1 (Homo sapiens, UniProt P19419 1-428)
T2 sequence: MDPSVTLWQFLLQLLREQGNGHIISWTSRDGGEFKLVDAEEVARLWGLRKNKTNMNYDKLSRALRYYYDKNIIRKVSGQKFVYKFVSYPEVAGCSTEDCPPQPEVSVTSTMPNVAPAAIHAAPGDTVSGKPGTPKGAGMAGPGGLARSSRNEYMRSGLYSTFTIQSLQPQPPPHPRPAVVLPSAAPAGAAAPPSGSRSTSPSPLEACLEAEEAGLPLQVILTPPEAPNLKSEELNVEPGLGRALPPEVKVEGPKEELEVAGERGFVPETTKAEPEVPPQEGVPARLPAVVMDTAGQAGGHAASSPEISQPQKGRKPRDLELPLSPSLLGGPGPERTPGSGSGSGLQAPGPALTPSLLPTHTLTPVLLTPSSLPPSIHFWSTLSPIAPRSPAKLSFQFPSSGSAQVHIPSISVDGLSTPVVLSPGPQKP
Outline: as §1

GABPA = biological target: T3, GABPA (Homo sapiens, UniProt Q06546 1-454)
T3 sequence: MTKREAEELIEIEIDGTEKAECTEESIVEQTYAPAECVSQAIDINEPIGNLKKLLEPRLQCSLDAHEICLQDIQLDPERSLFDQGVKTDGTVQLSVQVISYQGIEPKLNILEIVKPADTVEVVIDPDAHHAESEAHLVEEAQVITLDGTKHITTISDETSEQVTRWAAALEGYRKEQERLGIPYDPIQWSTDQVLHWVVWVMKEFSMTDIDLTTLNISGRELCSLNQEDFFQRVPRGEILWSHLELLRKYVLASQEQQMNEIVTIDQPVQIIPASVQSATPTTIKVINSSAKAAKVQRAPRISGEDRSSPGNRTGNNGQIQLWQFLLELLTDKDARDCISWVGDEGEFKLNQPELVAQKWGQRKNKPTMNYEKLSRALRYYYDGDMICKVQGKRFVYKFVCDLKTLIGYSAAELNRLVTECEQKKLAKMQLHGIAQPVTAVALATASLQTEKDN
Outline: as §1

ERG = biological target: T4, ERG (Homo sapiens, UniProt P11308 1-479)
T4 sequence: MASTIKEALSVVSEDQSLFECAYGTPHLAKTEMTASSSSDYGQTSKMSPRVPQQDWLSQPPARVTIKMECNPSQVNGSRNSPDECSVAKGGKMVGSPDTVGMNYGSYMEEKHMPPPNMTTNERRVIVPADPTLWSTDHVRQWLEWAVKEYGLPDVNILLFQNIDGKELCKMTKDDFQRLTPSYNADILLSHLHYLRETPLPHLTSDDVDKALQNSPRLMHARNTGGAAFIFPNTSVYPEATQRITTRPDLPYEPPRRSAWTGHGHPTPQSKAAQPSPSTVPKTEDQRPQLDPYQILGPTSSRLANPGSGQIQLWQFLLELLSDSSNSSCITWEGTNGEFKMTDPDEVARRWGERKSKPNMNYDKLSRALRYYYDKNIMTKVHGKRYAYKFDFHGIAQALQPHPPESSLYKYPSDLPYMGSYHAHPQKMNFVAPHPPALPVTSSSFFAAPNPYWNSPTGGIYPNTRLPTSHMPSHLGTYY
Outline: as §1

ELF1 = ELF1 (Homo sapiens, UniProt P32519 1-619)
ELF1, sequence (P32519 whole entry): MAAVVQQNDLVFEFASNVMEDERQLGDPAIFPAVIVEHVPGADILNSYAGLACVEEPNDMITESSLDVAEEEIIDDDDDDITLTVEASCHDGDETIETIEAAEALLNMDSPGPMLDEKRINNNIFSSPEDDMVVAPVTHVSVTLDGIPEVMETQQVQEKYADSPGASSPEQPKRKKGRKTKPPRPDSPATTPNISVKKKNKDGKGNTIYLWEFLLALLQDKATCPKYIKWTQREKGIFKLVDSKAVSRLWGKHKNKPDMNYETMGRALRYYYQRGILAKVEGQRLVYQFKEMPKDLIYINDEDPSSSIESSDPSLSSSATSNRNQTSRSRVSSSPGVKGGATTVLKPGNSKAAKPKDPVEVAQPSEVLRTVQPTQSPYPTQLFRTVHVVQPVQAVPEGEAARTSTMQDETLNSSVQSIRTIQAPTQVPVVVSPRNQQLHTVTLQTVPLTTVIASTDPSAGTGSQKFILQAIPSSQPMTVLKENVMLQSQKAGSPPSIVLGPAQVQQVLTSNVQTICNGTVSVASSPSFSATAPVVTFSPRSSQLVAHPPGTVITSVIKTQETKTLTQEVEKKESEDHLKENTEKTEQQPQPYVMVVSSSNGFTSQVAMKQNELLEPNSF
Outline: as §1

EHF = biological target: T5, EHF (Homo sapiens, UniProt Q9NZC4 1-300)
T5 sequence: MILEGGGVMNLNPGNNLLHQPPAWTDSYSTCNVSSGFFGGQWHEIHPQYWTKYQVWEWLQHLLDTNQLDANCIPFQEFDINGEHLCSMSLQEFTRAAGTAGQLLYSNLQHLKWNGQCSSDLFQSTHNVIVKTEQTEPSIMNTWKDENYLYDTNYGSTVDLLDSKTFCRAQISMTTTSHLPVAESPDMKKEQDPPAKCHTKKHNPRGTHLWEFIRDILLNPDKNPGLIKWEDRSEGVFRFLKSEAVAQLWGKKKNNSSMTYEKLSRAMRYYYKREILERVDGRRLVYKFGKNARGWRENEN
Outline: as §1

SPI1 = SPI1 (Homo sapiens, UniProt P17947 1-270)
Outline: as §1

SPIB = SPIB (Homo sapiens, UniProt Q01892 1-262)
SPIB, sequence (Q01892 whole entry): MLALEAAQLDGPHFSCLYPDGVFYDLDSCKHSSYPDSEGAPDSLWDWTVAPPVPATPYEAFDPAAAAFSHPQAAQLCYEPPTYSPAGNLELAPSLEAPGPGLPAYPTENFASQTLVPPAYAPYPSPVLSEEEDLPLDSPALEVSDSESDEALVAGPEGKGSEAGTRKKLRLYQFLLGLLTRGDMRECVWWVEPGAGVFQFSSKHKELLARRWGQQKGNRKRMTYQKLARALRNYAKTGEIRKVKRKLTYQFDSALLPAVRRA
Outline: as §1

ELK3 = biological target: T6, ELK3 (Homo sapiens, UniProt P41970 1-407)
T6 sequence: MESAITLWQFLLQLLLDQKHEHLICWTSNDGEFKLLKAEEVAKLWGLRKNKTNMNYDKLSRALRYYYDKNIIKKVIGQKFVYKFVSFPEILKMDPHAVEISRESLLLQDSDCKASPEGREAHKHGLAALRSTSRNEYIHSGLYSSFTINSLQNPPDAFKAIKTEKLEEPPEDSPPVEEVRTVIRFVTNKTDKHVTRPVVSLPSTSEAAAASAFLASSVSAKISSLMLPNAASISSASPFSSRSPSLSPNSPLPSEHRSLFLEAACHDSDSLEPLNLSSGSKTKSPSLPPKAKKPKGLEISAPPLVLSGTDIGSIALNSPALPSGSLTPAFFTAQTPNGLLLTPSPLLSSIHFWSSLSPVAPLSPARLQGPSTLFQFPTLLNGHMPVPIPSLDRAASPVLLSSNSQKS
Outline: as §1

FEV = biological target: T7, FEV (Homo sapiens, UniProt Q99581 1-238)
T7 sequence: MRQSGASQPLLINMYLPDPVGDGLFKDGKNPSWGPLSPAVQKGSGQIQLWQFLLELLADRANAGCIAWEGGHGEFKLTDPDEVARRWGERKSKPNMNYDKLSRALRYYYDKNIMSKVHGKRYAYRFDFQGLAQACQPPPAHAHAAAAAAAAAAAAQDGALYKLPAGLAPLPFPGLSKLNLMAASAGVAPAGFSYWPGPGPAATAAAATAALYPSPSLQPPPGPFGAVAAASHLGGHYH
Outline: as §1

ETV5 = ETV5 (Homo sapiens, UniProt P41161 1-510)
ETV5, sequence (P41161 whole entry): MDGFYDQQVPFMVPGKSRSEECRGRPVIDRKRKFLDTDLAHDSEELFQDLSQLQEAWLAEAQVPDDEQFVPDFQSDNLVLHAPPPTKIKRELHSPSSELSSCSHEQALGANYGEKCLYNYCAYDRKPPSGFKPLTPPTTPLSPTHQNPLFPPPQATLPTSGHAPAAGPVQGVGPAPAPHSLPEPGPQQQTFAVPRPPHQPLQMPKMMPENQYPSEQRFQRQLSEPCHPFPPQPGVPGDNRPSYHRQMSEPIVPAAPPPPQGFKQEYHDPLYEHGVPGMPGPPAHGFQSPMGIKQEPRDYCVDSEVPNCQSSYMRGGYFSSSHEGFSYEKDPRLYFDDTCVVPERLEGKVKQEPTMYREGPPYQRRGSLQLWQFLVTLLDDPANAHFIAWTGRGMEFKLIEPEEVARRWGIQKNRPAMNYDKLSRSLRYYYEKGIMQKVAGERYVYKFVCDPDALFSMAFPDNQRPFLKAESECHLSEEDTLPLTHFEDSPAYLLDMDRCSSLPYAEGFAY
Outline: as §1

SPIC = biological target: T8, SPIC (Homo sapiens, UniProt Q8N5J4 1-248)
T8 sequence: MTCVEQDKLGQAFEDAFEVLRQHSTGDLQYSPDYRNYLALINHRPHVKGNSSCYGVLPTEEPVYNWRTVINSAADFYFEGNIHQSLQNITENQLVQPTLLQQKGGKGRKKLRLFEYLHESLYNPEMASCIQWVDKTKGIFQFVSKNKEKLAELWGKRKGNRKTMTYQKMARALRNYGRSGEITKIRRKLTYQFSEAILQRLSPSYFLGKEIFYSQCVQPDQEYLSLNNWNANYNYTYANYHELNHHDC
Outline: as §1

ELF4 = ELF4 (Homo sapiens, UniProt Q99607 1-663)
ELF4, sequence (Q99607 whole entry): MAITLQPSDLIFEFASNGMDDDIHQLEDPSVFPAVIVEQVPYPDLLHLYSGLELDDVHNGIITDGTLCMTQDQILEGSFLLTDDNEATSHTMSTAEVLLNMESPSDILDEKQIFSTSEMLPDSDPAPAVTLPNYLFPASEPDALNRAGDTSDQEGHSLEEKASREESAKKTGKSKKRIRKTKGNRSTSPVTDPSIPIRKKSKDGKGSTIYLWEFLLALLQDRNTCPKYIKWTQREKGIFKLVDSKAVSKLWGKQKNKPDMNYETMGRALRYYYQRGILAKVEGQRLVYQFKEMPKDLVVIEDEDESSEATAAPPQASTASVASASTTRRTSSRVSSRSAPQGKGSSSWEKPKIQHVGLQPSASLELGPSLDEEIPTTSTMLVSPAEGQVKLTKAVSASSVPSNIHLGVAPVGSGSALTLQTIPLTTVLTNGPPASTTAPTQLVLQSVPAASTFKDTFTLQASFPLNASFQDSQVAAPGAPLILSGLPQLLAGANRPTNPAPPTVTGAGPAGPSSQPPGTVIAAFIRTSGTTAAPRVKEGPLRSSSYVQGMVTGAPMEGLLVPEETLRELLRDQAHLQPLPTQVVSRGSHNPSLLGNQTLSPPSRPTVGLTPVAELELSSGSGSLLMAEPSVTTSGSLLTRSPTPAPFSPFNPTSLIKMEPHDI
Outline: as §1

ELK4 = biological target: T9, ELK4 (Homo sapiens, UniProt P28324-2 1-405)
T9 sequence: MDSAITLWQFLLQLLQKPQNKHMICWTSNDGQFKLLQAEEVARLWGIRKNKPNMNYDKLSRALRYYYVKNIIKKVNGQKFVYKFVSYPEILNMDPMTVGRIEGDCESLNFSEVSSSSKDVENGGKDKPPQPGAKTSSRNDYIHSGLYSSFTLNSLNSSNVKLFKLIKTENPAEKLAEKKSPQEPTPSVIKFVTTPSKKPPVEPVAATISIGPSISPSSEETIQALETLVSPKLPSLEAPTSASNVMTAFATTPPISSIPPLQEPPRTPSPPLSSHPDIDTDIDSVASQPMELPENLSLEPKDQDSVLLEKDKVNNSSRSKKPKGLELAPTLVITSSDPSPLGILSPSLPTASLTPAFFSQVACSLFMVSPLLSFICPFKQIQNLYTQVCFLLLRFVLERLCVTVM
Outline: as §1

ETV2 = biological target: T10, ETV2 (Homo sapiens, UniProt O00321 1-342)
T10 sequence: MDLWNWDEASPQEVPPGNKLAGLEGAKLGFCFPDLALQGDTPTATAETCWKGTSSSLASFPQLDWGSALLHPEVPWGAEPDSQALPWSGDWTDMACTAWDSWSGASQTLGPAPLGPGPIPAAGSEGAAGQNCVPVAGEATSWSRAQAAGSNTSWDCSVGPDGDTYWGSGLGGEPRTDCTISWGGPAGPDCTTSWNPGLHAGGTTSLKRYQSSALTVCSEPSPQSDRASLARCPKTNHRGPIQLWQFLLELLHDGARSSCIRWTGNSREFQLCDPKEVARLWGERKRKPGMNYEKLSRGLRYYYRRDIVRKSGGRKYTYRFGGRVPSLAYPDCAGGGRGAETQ
Outline: as §1

ELF3 = biological target: T11, ELF3 (Homo sapiens, UniProt P78545 1-371)
T11 sequence: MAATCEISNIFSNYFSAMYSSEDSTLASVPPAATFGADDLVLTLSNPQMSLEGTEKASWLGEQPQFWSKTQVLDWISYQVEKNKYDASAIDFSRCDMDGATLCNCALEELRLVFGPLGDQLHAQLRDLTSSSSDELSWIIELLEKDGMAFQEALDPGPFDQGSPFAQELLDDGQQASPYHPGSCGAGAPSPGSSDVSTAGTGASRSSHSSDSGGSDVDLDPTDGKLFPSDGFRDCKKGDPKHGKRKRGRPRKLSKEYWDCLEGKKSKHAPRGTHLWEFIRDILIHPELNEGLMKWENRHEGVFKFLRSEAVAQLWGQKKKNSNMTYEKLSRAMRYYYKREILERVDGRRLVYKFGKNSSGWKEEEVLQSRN
Outline: as §1

ETV1 = ETV1 (Homo sapiens, UniProt P50549 1-477)
ETV1, sequence (P50549 whole entry): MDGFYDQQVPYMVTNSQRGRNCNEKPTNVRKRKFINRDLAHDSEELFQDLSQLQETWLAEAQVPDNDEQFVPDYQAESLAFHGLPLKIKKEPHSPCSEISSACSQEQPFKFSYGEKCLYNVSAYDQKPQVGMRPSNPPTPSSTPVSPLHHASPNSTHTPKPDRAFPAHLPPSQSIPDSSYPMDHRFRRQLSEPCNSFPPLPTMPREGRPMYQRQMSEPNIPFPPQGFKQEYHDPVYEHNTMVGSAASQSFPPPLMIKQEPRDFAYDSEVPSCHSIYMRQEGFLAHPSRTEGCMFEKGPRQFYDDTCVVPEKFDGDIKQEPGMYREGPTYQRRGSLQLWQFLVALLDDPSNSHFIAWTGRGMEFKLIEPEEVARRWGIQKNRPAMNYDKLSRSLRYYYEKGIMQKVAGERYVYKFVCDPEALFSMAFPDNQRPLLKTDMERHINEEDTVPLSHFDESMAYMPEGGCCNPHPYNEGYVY
Outline: as §1

Row | Sequence | binding signal (FLI1) | binding signal (ELK1) | binding signal (GABPA) | binding signal (ERG) | binding signal (ELF1) | binding signal (EHF) | binding signal (SPI1) | binding signal (SPIB) | binding signal (ELK3) | binding signal (FEV) | binding signal (ETV5) | binding signal (SPIC) | binding signal (ELF4) | binding signal (ELK4) | binding signal (ETV2) | binding signal (ELF3) | binding signal (ETV1)
1 | CCCAAC | 1.13 fold enrichment (6-mer frequency, TF over GST control) | 1.14 fold enrichment (6-mer frequency, TF over GST control) | 1.09 fold enrichment (6-mer frequency, TF over GST control) | 1.15 fold enrichment (6-mer frequency, TF over GST control) | 1.13 fold enrichment (6-mer frequency, TF over GST control) | 1.16 fold enrichment (6-mer frequency, TF over GST control) | 1.07 fold enrichment (6-mer frequency, TF over GST control) | 1.11 fold enrichment (6-mer frequency, TF over GST control) | 1.02 fold enrichment (6-mer frequency, TF over GST control) | 1.17 fold enrichment (6-mer frequency, TF over GST control) | 1.11 fold enrichment (6-mer frequency, TF over GST control) | 1.17 fold enrichment (6-mer frequency, TF over GST control) | 1.22 fold enrichment (6-mer frequency, TF over GST control) | 1.18 fold enrichment (6-mer frequency, TF over GST control) | 1.03 fold enrichment (6-mer frequency, TF over GST control) | 1.17 fold enrichment (6-mer frequency, TF over GST control) | 1.13 fold enrichment (6-mer frequency, TF over GST control)
2 | CCCCCG | 1.21 fold enrichment (6-mer frequency, TF over GST control) | 1.09 fold enrichment (6-mer frequency, TF over GST control) | 1.03 fold enrichment (6-mer frequency, TF over GST control) | 1.18 fold enrichment (6-mer frequency, TF over GST control) | 1.1 fold enrichment (6-mer frequency, TF over GST control) | 1.1 fold enrichment (6-mer frequency, TF over GST control) | 1.08 fold enrichment (6-mer frequency, TF over GST control) | 1.09 fold enrichment (6-mer frequency, TF over GST control) | 1.07 fold enrichment (6-mer frequency, TF over GST control) | 1.2 fold enrichment (6-mer frequency, TF over GST control) | 1.08 fold enrichment (6-mer frequency, TF over GST control) | 1.14 fold enrichment (6-mer frequency, TF over GST control) | 1.18 fold enrichment (6-mer frequency, TF over GST control) | 1.16 fold enrichment (6-mer frequency, TF over GST control) | 1.03 fold enrichment (6-mer frequency, TF over GST control) | 1.22 fold enrichment (6-mer frequency, TF over GST control) | 1.04 fold enrichment (6-mer frequency, TF over GST control)
